Experimental data from the supplement of paper PMC7380943.

test system: CLZ3 (HCA2 human fibroblast dual HR-NHEJ reporter); assay: NHEJ repair efficiency (GFP+ cells) relative to control (log10 fold); higher = more non-homologous end joining; conditions: 5 µM; doxycycline 0.5 ug/mL
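Further: compound given one day ahead of doxycycline, which switches on I-SceI endonuclease to cut the chromosomally integrated reporter and create DSBs.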

| SMILES | NHEJ repair efficiency (log10) |
| --- | --- |
| C/C=C\c1ccc(OC)cc1 [cis-Anethol] | 0.133 |
| C=C1CCC[C@]2(C)C[C@]3(O)OC(=O)C(C)=C3C[C@@H]12 [Atractylenolide Iii] | 0.00444 |
| CC(C)=CCC/C(C)=C/CC/C(C)=C/CC/C(C)=C/CC/C(C)=C/CC/C(C)=C/CC/C(C)=C/CC/C(C)=C/CC/C(C)=C/CO [Solanesol] | -0.0479 |
| CC(=O)C1=C(O)C=C2Oc3c(C(C)=O)c(O)c(C)c(O)c3C2(C)C1=O (stereo in doubt) [Usnic Acid] | 0.00929 |
| C=C(C)[C@@H]1CC[C@]2(C(=O)O)CC[C@]3(C)[C@H](CC[C@@H]4[C@@]5(C)CCC(=O)C(C)(C)[C@@H]5CC[C@]43C)[C@@H]12 [Liquidambaric Acid] | -0.0687 |
| CC(C)=C1C/C=C(\C)CC/C=C(\C)CC1=O [Germacrone] | 0.0003 |
| CC(/C=C/C=C(\C)C(=O)O[C@@H]1O[C@H](CO[C@@H]2O[C@H](CO)[C@@H](O)[C@H](O)[C@H]2O)[C@@H](O)[C@H](O)[C@H]1O)=C\C=C\C=C(C)\C=C\C=C(/C)C(=O)O[C@@H]1O[C@H](CO[C@@H]2O[C@H](CO)[C@@H](O)[C@H](O)[C@H]2O)[C@@H](O)[C@H](O)[C@H]1O [Crocin] | -0.0374 |
| CC[C@H](CC[C@@H](C)[C@H]1CC[C@H]2[C@@H]3CC=C4C[C@@H](O)CC[C@]4(C)[C@H]3CC[C@]12C)C(C)C [β-Sitosterol] | 0.038 |
| C[C@@H]1O[C@@H](OC[C@H]2O[C@@H](Oc3cc(O)c4c(c3)O[C@H](c3ccc(O)cc3)CC4=O)[C@H](O)[C@@H](O)[C@@H]2O)[C@H](O)[C@H](O)[C@H]1O [Narirutin] | 0.00886 |
